Laboratory results from PubChem BioAssay AID1159580 (chemical genetic matrix, 2015).
Among all 5,500 compounds or so, about 2,000 (36%) were called active. Inconclusive results (about 18%) are left out. Rule as the data show it: active = normalized growth mostly below about 0.91 (no sharp cut-off); inconclusive = no clear call, values can overlap the other calls; inactive = mostly above about 0.92. This is one part of the list.

Experiment: chemical genetic growth profiling, strain panel (AID 1159580);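 also: tested at 20 µM; growth read once vehicle control cultures reached saturation at 30 °C; 1 = growth at the plate median or of vehicle wells; lower values mean less growth of the strain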
Details: growth OD

Measured: normalized growth

CNC(C)C(O)c1ccccc1 (centres undefined)
inactive: S. cerevisiae deletion strains, locus YJR043C, strain POL32, active compounds read low 0.999 | S. cerevisiae deletion strains, locus YJR066W, strain TOR1, active compounds read low 0.987 | S. cerevisiae deletion strains, locus YKL009W, strain mrt4, active compounds read low 1.01 | S. cerevisiae deletion strains, locus YKL068W, active compounds read low 1.01 | S. cerevisiae deletion strains, locus YKL085W, strain MDH1 (second series), active compounds read low 1 | S. cerevisiae deletion strains, locus YKL085W, strain MDH1, active compounds read low 1 | S. cerevisiae deletion strains, locus YKL160W, strain elf1, active compounds read low 1.02 | S. cerevisiae deletion strains, locus YKL190W, strain CNB1, active compounds read low 1.01 | S. cerevisiae deletion strains, locus YKR001C, strain vps1, active compounds read low 1.03 | S. cerevisiae deletion strains, locus YKR026C, strain gcn3, active compounds read low 1.01 | S. cerevisiae deletion strains, locus YKR091W, strain srl3, active compounds read low 1.01 | S. cerevisiae deletion strains, locus YLL001W, strain dnm1, active compounds read low 1.03 | S. cerevisiae deletion strains, locus YLL026W, active compounds read low 1.01 | S. cerevisiae deletion strains, locus YLL041C, strain sdh2, active compounds read low 1.01 | S. cerevisiae deletion strains, locus YLR027C, strain aat2, active compounds read low 1.02 | S. cerevisiae deletion strains, locus YLR039C, strain RIC1, active compounds read low 0.995 | S. cerevisiae deletion strains, locus YLR058C, strain SHM2, active compounds read low 1 | S. cerevisiae deletion strains, locus YLR102C, strain apc9, active compounds read low 1.02 | S. cerevisiae deletion strains, locus YLR113W, strain HOG1, active compounds read low 0.963 | S. cerevisiae deletion strains, locus YLR221C, strain rsa3, active compounds read low 1.01 | S. cerevisiae deletion strains, locus YLR258W, strain gsy2, active compounds read low 1.01 | S. cerevisiae deletion strains, locus YLR262C, strain YPT6 (second series), active compounds read low 1.01 | S. cerevisiae deletion strains, locus YLR262C, strain YPT6, active compounds read low 1.03 | S. cerevisiae deletion strains, locus YLR268W, strain sec22, active compounds read low 1.02 | S. cerevisiae deletion strains, locus YLR320W, strain mms22, active compounds read low 1.02 | S. cerevisiae deletion strains, locus YLR330W, strain CHS5, active compounds read low 1 | S. cerevisiae deletion strains, locus YLR342W, strain FKS1 (second series), active compounds read low 1 | S. cerevisiae deletion strains, locus YLR342W, strain FKS1, active compounds read low 1.02 | S. cerevisiae deletion strains, locus YLR357W, strain rsc2, active compounds read low 1.05 | S. cerevisiae deletion strains, locus YLR370C, strain arc18, active compounds read low 1.01 | S. cerevisiae deletion strains, locus YLR371W, strain rom2, active compounds read low 1.02 | S. cerevisiae deletion strains, locus YLR384C, strain iki3, active compounds read low 1.02 | S. cerevisiae deletion strains, locus YLR418C, strain cdc73, active compounds read low 1.04 | S. cerevisiae deletion strains, locus YML016C, strain PPZ1, active compounds read low 1.01 | S. cerevisiae deletion strains, locus YML032C, strain rad52, active compounds read low 1.03 | S. cerevisiae deletion strains, locus YML120C, strain ndi1, active compounds read low 1.02 | S. cerevisiae deletion strains, locus YML124C, strain tub3, active compounds read low 1.03 | S. cerevisiae deletion strains, locus YMR058W, strain fet3, active compounds read low 1.02 | S. cerevisiae deletion strains, locus YMR078C, strain ctf18, active compounds read low 1.03 | S. cerevisiae deletion strains, locus YMR125W, strain sto1, active compounds read low 0.996 | S. cerevisiae deletion strains, locus YMR129W, active compounds read low 1 | S. cerevisiae deletion strains, locus YMR205C, strain PFK2, active compounds read low 1.01 | S. cerevisiae deletion strains, locus YMR223W, strain ubp8, active compounds read low 1.02 | S. cerevisiae deletion strains, locus YMR231W, strain pep5, active compounds read low 1.01 | S. cerevisiae deletion strains, locus YMR307W, strain GAS1, active compounds read low 1.02 | S. cerevisiae deletion strains, locus YNL067W, strain RPL9B, active compounds read low 1 | S. cerevisiae deletion strains, locus YNL071W, strain lat1, active compounds read low 1.02 | S. cerevisiae deletion strains, locus YNL128W, strain TEP1, active compounds read low 1.02 | S. cerevisiae deletion strains, locus YNL183C, strain NPR1, active compounds read low 0.971 | S. cerevisiae deletion strains, locus YNL209W, strain ssb2, active compounds read low 1.01 | S. cerevisiae deletion strains, locus YNL233W, strain BNI4, active compounds read low 1 | S. cerevisiae deletion strains, locus YNL248C, strain rpa49, active compounds read low 1.01 | S. cerevisiae deletion strains, locus YNL250W, strain rad50, active compounds read low 1.02 | S. cerevisiae deletion strains, locus YNL271C, strain bni1, active compounds read low 1.02 | S. cerevisiae deletion strains, locus YNL298W, strain CLA4, active compounds read low 1.03 | S. cerevisiae deletion strains, locus YNL307C, strain MCK1, active compounds read low 1.04 | S. cerevisiae deletion strains, locus YNL322C, strain KRE1 (second series), active compounds read low 1.01 | S. cerevisiae deletion strains, locus YNR049C, strain mso1, active compounds read low 1.01 | S. cerevisiae deletion strains, locus YNR052C, strain pop2, active compounds read low 1.02 | S. cerevisiae deletion strains, locus YOL006C, strain TOP1, active compounds read low 0.993 | S. cerevisiae deletion strains, locus YOL012C, strain htz1 1.14 | S. cerevisiae deletion strains, locus YOL147C, strain pex11, active compounds read low 1.03 | S. cerevisiae deletion strains, locus YOR001W, strain rrp6, active compounds read low 1.02 | S. cerevisiae deletion strains, locus YOR061W, strain CKA2, active compounds read low 1.01 | S. cerevisiae deletion strains, locus YOR069W, strain VPS5, active compounds read low 1 | S. cerevisiae deletion strains, locus YOR070C, strain gyp1, active compounds read low 1.01 | S. cerevisiae deletion strains, locus YOR080W, strain dia2, active compounds read low 1.01 | S. cerevisiae deletion strains, locus YOR083W, strain WHI5, active compounds read low 1.02 | S. cerevisiae deletion strains, locus YOR106W, strain vam3, active compounds read low 1.03 | S. cerevisiae deletion strains, locus YOR136W, strain idh2, active compounds read low 1.02 | S. cerevisiae deletion strains, locus YOR144C, strain elg1, active compounds read low 1.01 | S. cerevisiae deletion strains, locus YOR184W, strain ser1, active compounds read low 1.03 | S. cerevisiae deletion strains, locus YOR231W, strain MKK1, active compounds read low 0.995 | S. cerevisiae deletion strains, locus YOR265W, strain rbl2, active compounds read low 1.01 | S. cerevisiae deletion strains, locus YOR270C, strain vph1, active compounds read low 1.04 | S. cerevisiae deletion strains, locus YOR290C, strain snf2, active compounds read low 1 | S. cerevisiae deletion strains, locus YOR316C, strain cot1, active compounds read low 1.02 | S. cerevisiae deletion strains, locus YPL051W, strain arl3, active compounds read low 1.02 | S. cerevisiae deletion strains, locus YPL055C, strain LGE1, active compounds read low 1.01 | S. cerevisiae deletion strains, locus YPL078C, strain atp4, active compounds read low 1.03 | S. cerevisiae deletion strains, locus YPL106C, strain sse1, active compounds read low 1.01 | S. cerevisiae deletion strains, locus YPL240C, strain hsp82, active compounds read low 1.01 | S. cerevisiae deletion strains, locus YPL256C, strain CLN2, active compounds read low 1.03 | S. cerevisiae deletion strains, locus YPR119W, strain clb2, active compounds read low 1.02 | S. cerevisiae deletion strains, locus YPR141C, strain kar3, active compounds read low 1.02 | S. cerevisiae deletion strains, locus YPR163C, strain tif3, active compounds read low 1.04 | S. cerevisiae deletion strains, locus YPR167C, strain met16, active compounds read low 1.02 | S. cerevisiae deletion strains, strain wtn01, active compounds read low 1.02 | S. cerevisiae strains, strain wild type, active compounds read low 0.999
